a7 integrin act = activators of alpha7 integrin expression for muscular dystrophy. AID 624291. actives 0.064% (n = 350,000). Potency, µM (doses to about 38.3 µM), inactives show at the highest dose activation, most hits filed as activators. alpha7betagal myoblasts, beta-gal FDG fluorescence, 48 h;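 note: potency is the fitted concentration of half-maximal effect; 100% = response of the positive control SU9516; nearly all actives have a fitted effect of over 60% in size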
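alpha7betagal+/- myoblasts (passage 13, 250/well) treated 48 h at 37C with compounds at 1:260 dilution of DMSO stock. Lysed, then beta-galactosidase activity read as FDG fluorescence (ex 480/em 540) after 30 min, with pre-read for autofluorescence.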
PKM2 act = PKM2 (human) enzyme activation; AID 1631; Potency, µM (top dose mostly 57.5 µM), inactives show at the highest dose activation, most hits filed as activators; purified PKM2, Kinase-Glo ATP luminescence, activation; response scale: 0% is enzyme alone, no compound; actives 0.34% (n = 260,000); note: potency is the fitted concentration of half-maximal effect; % is set by controls: 0 for no effect and ±100 for the full control effect; nearly all actives have a fitted effect of over 55% in size
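Purified hPK-M2 (>95% pure) converted ADP (0.1 mM final) to ATP with 0.5 mM PEP in 50 mM imidazole pH7.2, KCl, MgCl2, Tween 20, BSA; 1 h at room temperature. ATP detected by Kinase-Glo luminescence.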
Tb PFK inh-1 = T. brucei PFK enzyme inhibition | T. brucei PFK, ADP-Glo luminescence | Potency, µM (series often up to 57.5 µM), for the others: at the highest dose activity, negative = inhibition, most hits filed as inhibitors | actives 0.17% (n = 330,000) | AID 485367;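 note: potency is the fitted concentration of half-maximal effect; 0% = uninhibited 1x PFK enzyme wells and -100% = no-enzyme wells; nearly all actives have a fitted effect of over 60% in size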
Target sequence (O15648 whole entry, looked up): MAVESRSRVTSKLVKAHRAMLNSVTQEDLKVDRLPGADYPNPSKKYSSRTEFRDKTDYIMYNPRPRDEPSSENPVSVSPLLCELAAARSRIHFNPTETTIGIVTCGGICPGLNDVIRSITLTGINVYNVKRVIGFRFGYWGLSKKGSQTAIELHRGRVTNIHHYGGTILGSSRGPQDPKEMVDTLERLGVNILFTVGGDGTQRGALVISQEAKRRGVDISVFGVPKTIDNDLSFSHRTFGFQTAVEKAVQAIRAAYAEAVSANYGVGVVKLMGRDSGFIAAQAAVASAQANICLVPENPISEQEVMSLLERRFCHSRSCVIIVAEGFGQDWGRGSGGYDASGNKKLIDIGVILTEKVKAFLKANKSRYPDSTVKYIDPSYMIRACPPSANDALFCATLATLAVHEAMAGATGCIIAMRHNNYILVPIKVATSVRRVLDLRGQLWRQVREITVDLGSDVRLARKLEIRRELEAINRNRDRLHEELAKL
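1.25 nM PFK with 0.5 mM F6P and 0.1 mM ATP in 0.1 M TEA pH 8.0, 5 mM MgCl2, incubated 45 min at room temperature; ADP measured by ADP-Glo luminescence; compounds titrated up to 57 uM.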
TCR activator = activators of T cell receptors; primary human leukocytes, anti-CD3, IL-2 HTRF, 48 h; Potency, µM (top dose mostly 9.22 µM), inactives show at the highest dose activation of IL-2 secretion, most hits filed as activators; 330,000 tested, under 10 active; note: % of control where 0% means no effect
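IL-2 release read by HTRF sandwich (Eu cryptate donor, d2 acceptor, 665 nm emission) after 48 hr exposure of primary human leukocytes to compound together with anti-CD3 beads in the absence of co-stimulatory signals.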
AT treatment = candidate therapy for ataxia-telangiectasia; F2112 A-T fibroblasts, KAP-1 phosphorylation AlphaLISA; neocarzinostatin DNA damage 30 min before lysis; Potency, µM (series often up to 57.5 µM), for the others: top-dose activation, hits mostly activators; actives 0.19% (n = 320,000); AID 485349; note: potency is the fitted concentration of half-maximal effect; % of control where 0% means no effect; nearly all actives have a fitted effect of over 45% in size
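hTERT-immortalized A-T patient fibroblasts (F2112), 500 cells/well in OPTI-MEM, 1% FBS, got compounds for 60 min, then NCS for 30 min at 37C. Lysates were then assayed for phospho-KAP-1 by AlphaLISA (anti-pKAP1 donor, anti-KAP1 acceptor beads), 6 hr at 25C.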
IL2 activator = IL-2 activation; AID 652025; IL-2 activation reporter assay, cell-based qHTS; stimulated with anti-CD3/CD4/CD28 beads; in transgenic mouse T cells; actives 0.065% (n = 360,000); activation, % (series mostly up to about 46 µM); in the data active = activation above about 50%; inconclusive = mostly about 30% to 49%; note: 0% is about no effect
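EGFP and DsRed fluorescence is measured by plate cytometry in unstimulated transgenic mouse T cells exposed to compound for 60 minutes, then stimulated 18 hours at 37 degrees C with anti-CD3/anti-CD4 beads plus anti-CD28.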
TbPFK ATP = orthogonal confirmation of T. brucei phosphofructokinase inhibitors; shares compounds with Tb PFK inh-1; AID 504636; Potency, µM (top dose mostly 57.5 µM), for inactives: top-dose inhibition; actives 47% (n = 1,100); Tb PFK enzyme, ATP depletion, Kinase-Glo Plus luminescence; calls by dose curve; note: potency is the fitted concentration of half-maximal effect; nearly all actives have a fitted effect of over 60% in size
Tb PFK inh-2 = T. brucei PFK enzyme inhibition, hit validation; actives 41% (n = 1,100); purified T. brucei PFK, ADP-Glo luminescence, 45 min; shares compounds with Tb PFK inh-1; Potency, µM (highest dose often 57.5 µM), inactives show top-dose activity change, negative = inhibition, hits mostly inhibitors;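 note: potency is the fitted concentration of half-maximal effect; plate controls were full PFK enzyme control for no effect and no enzyme control for full effect; nearly all actives have a fitted effect of over 60% in size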
Numbers without * were called inactive; u = inconclusive; x = no result shown; [ ] = remark or other dose. The list is not random: actives were taken first. Their share in the collection is about 0.69%. Unless noted, calls come from the whole dose curve; as a rule, active = well fitted curve in the direction sought with a large enough effect; inconclusive = small, poorly fitted or top-dose-only effect, or another doubt; inactive = no such curve, though single readings can be large; an effect the other way counts as inactive or inconclusive.

SMILES	a7 integrin act	PKM2 act	Tb PFK inh-1	TCR activator	AT treatment	IL2 activator	TbPFK ATP	Tb PFK inh-2
CN1[C@@H]2CC[C@H]1CC(OC(=O)N1Cc3ccccc3NC1=O)C2 (stereo partly specified)	x	-11%	x	x	x	x	x	x
O=C(O)C(O)(c1ccc(Cl)cc1)C1(O)CCCC1 (stereo unspecified)	24%	x	x	x	x	3	x	x
Cc1nn(CC(C)C)c(Cl)c1C(=O)NC1CCCCC1	2%	x	-1%	-1%	8%	1	x	x
COC(=O)[C@@H]1C[C@@]2(O)[C@H](O)[C@H](O)[C@H](O)C[C@H]2N1Cc1cccnc1	x	8%	x	x	x	x	x	x
NC(N)=S	x	x	2%	6%	-51%	0	x	x
CN(C)C1(CNC(=O)c2ccc(NS(=O)(=O)c3ccc(Cl)c(Cl)c3)cc2)CCCCC1	24%	x	-1%	6%	-4%	1	x	x
CN(C)c1ccc(/C=C2/C(=N\O)C3CCN2CC3)cc1	-9%	-3%	-7%	2%	4%	-1	x	x
CCCCCCCCCCCCCCCCn1cc[n+](CC(C)=O)c1	-66%	0%	u	-6%	2%	-1	-7%	-7%
Oc1ccc(C(=S)N2CCN(Cc3ccccc3)CC2)cc1	7%	4%	u	-1%	-23%	2	9.5µM*	19µM*
O=c1nc(/C=C/c2ccc(Cl)cc2Cl)cc(C(F)(F)F)[nH]1	0%	2%	3%	x	14%	1	x	x
Nc1cc(=O)[nH]c(SCC(=O)Nc2ccc(F)c(Cl)c2)n1	u	-2%	u	2%	x	-2	u	30µM*
O=C(N/N=C/c1ccc(O)c(O)c1O)/C(=C/c1ccc([N+](=O)[O-])cc1)NC(=O)c1ccccc1	-14%	12%	24µM*	2%	-8%	1	3.4µM*	11µM*
O=C(Nc1ccc(C(=O)O)cc1)Oc1ccc(N(CCCl)CCCl)cc1	x	x	x	x	x	0	x	x
Fc1cccc(NCc2ccoc2)c1	-16%[7.66 µM]	2%	u	-1%	5%	1	12µM*	19µM*
c1cc2c(cc1-c1ccc3c(c1)OCO3)CNCc1cnnn1-2	x	x	x	x	x	0	x	x
COc1cc(N[C@@H](C)CCCN)c2ncccc2c1	x	x	x	x	x	x	4%	-5%
CC(=O)c1cccc(OCC(=O)N2CCN(CC(=O)Nc3cccc(F)c3)CC2)c1	0%	x	0%	x	-3%	6	x	x
C[C@H]1CN([C@@H](C)CO)C(=O)CCCn2nncc2CO[C@H]1CN(C)C(=O)Oc1ccc2ccccc2c1	2%	x	x	x	x	-3	x	x
COc1cc(SSc2cc(OC)cc([N+](=O)[O-])c2N)c(N)c([N+](=O)[O-])c1	0%	-60%	3.4µM*	2%	-11%	0	2.4µM*	2.7µM*
N#CC(=C(O)c1ccc(S(=O)(=O)N(CCCl)CCCl)cc1)c1nc2ccccc2[nH]1	2%	x	x	3%	x	0	x	x
CN(CC=CCN(C)P(=S)(N1CC1)N1CC1)P(=S)(N1CC1)N1CC1	-10%	x	x	-29%	x	0	x	x
COc1ccc(S(=O)(=O)N2Cc3cnnn3-c3ccccc3C2C#N)cc1 (stereo unspecified)	-18%	x	x	-4%	x	0	x	x
Nc1ncccc1OCc1ccc(Cl)c(Cl)c1	u	-4%	13µM*	-5%	8%	-3	5.4µM*	17µM*
COc1ccccc1NS(=O)(=O)c1cc(NC(=O)c2ccc(Cl)nc2)ccc1N1CCCC1	u	x	17µM*	-1%	1%	-5	4.8µM*	6µM*
COc1ccc(N2C(=O)CC(N3CCC(n4c(=O)[nH]c5ccccc54)CC3)C2=O)cc1 (stereo unspecified)	1%[7.66 µM]	-9%	5%	x	x	1	x	x
SMILES	a7 integrin act	PKM2 act	Tb PFK inh-1	TCR activator	AT treatment	IL2 activator	TbPFK ATP	Tb PFK inh-2
COc1ccc(N2C(=O)/C(=C/c3cccs3)NC2=S)cc1	-7%	-37%	15µM*	-5%[46.1 µM]	-12%	-3	6µM*	6µM*
Cc1c(S(=O)(=O)Nc2cccc(Cl)c2)c(=O)n(C)c(=O)n1C	-2%	u	2%	-1%	4%	2	x	x
COc1ccc(Cl)cc1C(=O)NNC(=O)COC(=O)CCN=C1NS(=O)(=O)c2ccccc21	15%	x	u	-1%	-14%	-1	-28%	u
CSc1ccc(C(c2c(O)c3ccccc3oc2=O)c2c(C)n(C)n(-c3ccccc3)c2=O)cc1 (stereo unspecified)	14%	-11%	1%	-1%	7%	-2	x	x
COc1ccc(C(=O)Nc2cc(Cl)ccc2C(=O)O)cc1	u	-42%	6%	x	1%	0	x	x
O=C(NN=Cc1ccc(N(CCCl)CCCl)cc1Cl)c1cccnc1	10%	x	x	-2%	x	0	x	x
Cc1ccc(NC2c3ncccc3C(=O)N2Cc2cccs2)cc1C (stereo unspecified)	-16%	-2%	u	-1%	4%	2	20%	-20%
COc1ccc(OCC(=O)Nc2ccc(Cl)cc2C(=O)c2ccccc2)cc1	-3%	-1%	-5%	2%	0%	-1	x	x
COc1ccc(NC(=S)N2Cc3ccccc3-n3nncc3C2)c(OC)c1	12%	x	x	x	x	-2	x	x

Screening data deposited in PubChem by National Center for Advancing Translational Sciences (NCATS).
